Source: PubChem
HepG2 viability – kills HepG2 cells in TGF-b inhibitor counter-screen; HepG2 CAGA-GFP viability, ATP luminescence, 18 h; Potency, µM (titrated, usually from 46.1 µM), usual class: cytotoxic; 410,000 compounds, 0.76% hits; AID 588856
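CellTiter-Glo luminescence gave cytotoxicity after 18 hours at 37 degrees C. The cells were HepG2 CAGA-GFP in 1% FBS DMEM, stimulated with 500 pg/mL TGF-beta after compound addition. %Activity was normalised to no-cell wells (complete cell-killing) and DMSO (no toxicity), and curves were fitted and classified.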
IL-1B inflam inh – blocks inflammasome-driven IL-1 beta release. THP-1 LPS/ATP IL-1B secretion, AlphaLISA, 16 h; hits give low values. activity change, % at 57.5 µM. 360,000 compounds, 4.7% hits; in the data active means activity change below about -50%; inconclusive means mostly about -30% to -49%
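THP-1 cells pretreated 1 hr with compounds (up to 57.5 uM final), then stimulated with LPS (250 ng/mL final) plus ATP (1.25 mM final); secreted IL-1B measured by AlphaLISA after 16 hr, decreased signal indicating inhibition.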
TGFb inhibitor – inhibitors of TGF-b signaling; 410,000 compounds, 1.2% hits; AID 588855; Potency, µM (top dose mostly 46.1 µM), usual class: inhibitors; HepG2 CAGA-GFP TGF-b/SMAD3 reporter, GFP fluorescence, 18 h; TGF-beta stimulated, 500 pg/mL final; further: nearly all actives have a fitted effect of over 65% in size
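HEPG2 CAGA-GFP reporter cells (1000/well, DMEM with 1% FBS) received compounds, then recombinant TGF-beta at 500 pg/mL final for 18 hours at 37 degrees C. Per-cell GFP summed per well was normalised to unstimulated and stimulated DMSO controls before curve fitting.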
TDP1 cell noCPT – qHTS for Inhibitors of human tyrosyl-DNA phosphodiesterase 1 (TDP1): qHTS in cells in absence of CPT; DT40 Tdp1-/- hTDP1 cells, no CPT, ATP luminescence, 48 h; Potency, µM (top dose mostly 46.2 µM), actives largely listed as inhibitors; 420,000 compounds, 15% hits; AID 686978, 2013; further: nearly all actives have a fitted effect of over 55% in size
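DT40 Tdp1-/-;hTDP1 cells, no CPT (DMSO vehicle only), 400 cells/well; compounds pin-transferred; ≥48 hr, 37 °C; CellTiter-Glo 30 min RT dark, luminescence read.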
ASM inhibitor – human S-ASM enzyme inhibition; P17405; placental ASM, HMU-PC fluorogenic substrate, 60 min; Potency, µM (series often up to 57.5 µM), most hits filed as inhibitors; 340,000 compounds, 0.006% hits; AID 504937
Target sequence (P17405 47-631 limits assumed): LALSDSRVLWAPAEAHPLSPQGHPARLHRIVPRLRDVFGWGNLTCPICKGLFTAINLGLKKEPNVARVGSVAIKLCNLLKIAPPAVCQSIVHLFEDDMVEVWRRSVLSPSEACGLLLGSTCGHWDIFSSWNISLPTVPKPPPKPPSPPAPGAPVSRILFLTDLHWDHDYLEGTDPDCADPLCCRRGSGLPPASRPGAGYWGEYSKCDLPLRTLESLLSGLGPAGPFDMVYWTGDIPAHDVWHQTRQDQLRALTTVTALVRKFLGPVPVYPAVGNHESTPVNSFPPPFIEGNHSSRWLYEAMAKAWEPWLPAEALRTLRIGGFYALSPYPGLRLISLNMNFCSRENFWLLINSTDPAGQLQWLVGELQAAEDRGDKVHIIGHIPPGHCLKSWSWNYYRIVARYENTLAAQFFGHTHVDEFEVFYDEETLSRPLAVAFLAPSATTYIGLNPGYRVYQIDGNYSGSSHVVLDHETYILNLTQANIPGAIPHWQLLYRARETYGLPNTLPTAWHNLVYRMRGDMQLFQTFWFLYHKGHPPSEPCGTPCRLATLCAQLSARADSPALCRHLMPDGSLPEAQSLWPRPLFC
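HMU-PC0 cleavage (9 uM final) by human placental ASM, 60 min at 37 °C following 10 min compound exposure at RT; stopped at pH 10, fluorescence Ex 386/Em 447 nm.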
DT40 TDP1 CPT – growth inhibition of DT40 Tdp1-/-;hTDP1 cells with camptothecin (screen for TDP1 inhibitors). chicken DT40 Tdp1-/-;hTDP1 cells + 20 nM CPT, ATP luminescence, 48 h. Potency, µM (top dose mostly 46.2 µM), most hits filed as inhibitors. 420,000 compounds, 12% hits; further: nearly all actives have a fitted effect of over 55% in size
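Cell growth measured by CellTiter-Glo luminescence after a minimum 48 h, 37 C compound exposure with 20 nM CPT in Tdp1-knockout DT40 cells stably expressing hTDP1, seeded 400/well; qHTS titration format.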
Numbers stand for hits; [ ] = another dose, or the depositor's remark. In the library only some 19% were active in any assay of this set; here they are far more common. Unless noted, the call rests on the fitted dose curve; in most records, active means well fitted curve in the direction sought with a large enough effect; inconclusive means small, poorly fitted or top-dose-only effect, or another doubt; inactive means no such curve, though single readings can be large; an effect the other way counts as inactive or inconclusive.

Screening COC(=O)COc1ccc2c(=O)c(-c3ccccc3)coc2c1 returned HepG2 viability inactive, IL-1B inflam inh inactive, TGFb inhibitor inactive, TDP1 cell noCPT inactive, ASM inhibitor inactive and DT40 TDP1 CPT inactive.
Nc1nnc(CCS(=O)(=O)c2ccc(Br)cc2)s1 was read as HepG2 viability inactive, IL-1B inflam inh inactive, TGFb inhibitor inactive, TDP1 cell noCPT inactive, ASM inhibitor inactive and DT40 TDP1 CPT inactive.
Screening COc1cc(/C=N/O)cc(Br)c1OCc1ccc(Cl)cc1 returned HepG2 viability 13µM, IL-1B inflam inh inconclusive, TGFb inhibitor inconclusive, TDP1 cell noCPT inconclusive, ASM inhibitor inactive and DT40 TDP1 CPT inconclusive.
Screening CC(=O)N(Cc1cc2c(C)cc(C)cc2[nH]c1=O)C1CCCCC1 returned HepG2 viability inactive, IL-1B inflam inh inactive, TGFb inhibitor inactive, TDP1 cell noCPT inactive, ASM inhibitor inactive and DT40 TDP1 CPT inactive.
For COc1cc(NC(=O)c2ccccn2)cc(OC)c1OC the results were HepG2 viability inactive, IL-1B inflam inh inactive, TGFb inhibitor inactive, TDP1 cell noCPT inconclusive, ASM inhibitor inactive and DT40 TDP1 CPT 16µM.
For CC1(C)CC(=O)C=C(C(=O)N2CCCC(C(=O)c3cccc(Cl)c3)C2)O1 (stereo not drawn) the results were HepG2 viability inactive, IL-1B inflam inh inactive, TGFb inhibitor inactive, TDP1 cell noCPT inconclusive, ASM inhibitor inactive and DT40 TDP1 CPT inconclusive.
For Cc1cccc(C(=O)OCC(=O)Nc2ccccc2C(=O)NC2CC2)c1 the results were HepG2 viability inactive, IL-1B inflam inh inactive, TGFb inhibitor inactive, TDP1 cell noCPT inactive, ASM inhibitor inactive and DT40 TDP1 CPT inactive.
For CN(C)c1ccnc2sc3c(=O)n(-c4ccccc4)cnc3c12 the results were HepG2 viability inactive, IL-1B inflam inh inactive, TGFb inhibitor inactive, TDP1 cell noCPT inactive, ASM inhibitor inactive and DT40 TDP1 CPT inconclusive.
`COc1cccc(C#Cc2ccc3c(c2)O[C@H](CN(C)S(=O)(=O)c2ccccc2F)[C@H](C)CN([C@H](C)CO)S3(=O)=O)c1` gave HepG2 viability inactive, IL-1B inflam inh inactive, TGFb inhibitor inactive, TDP1 cell noCPT inconclusive and DT40 TDP1 CPT inactive.
For Cc1ccc(S(=O)(=O)CCSc2nc(C)cc(C(F)(F)F)c2C#N)cc1 the results were HepG2 viability inactive, IL-1B inflam inh -100.9, TGFb inhibitor inactive, TDP1 cell noCPT inconclusive, ASM inhibitor inactive and DT40 TDP1 CPT inconclusive.
CC(C)C(=O)NC(=S)Nc1ccc(S(=O)(=O)N(C)Cc2ccccc2)cc1 was read as HepG2 viability inactive, IL-1B inflam inh inactive, TGFb inhibitor inconclusive, TDP1 cell noCPT 18.4µM, ASM inhibitor inactive and DT40 TDP1 CPT inconclusive.
Screening CC(=O)Nc1nc2ccc(NC(=O)c3ccco3)cc2s1 returned HepG2 viability inactive, IL-1B inflam inh inactive, TGFb inhibitor inactive, TDP1 cell noCPT 18.4µM, ASM inhibitor inactive and DT40 TDP1 CPT inconclusive.
O=C(CN1CCCC1)Nc1ccc(OCc2ccccc2)cc1 was read as HepG2 viability inactive, IL-1B inflam inh inconclusive, TGFb inhibitor inactive, TDP1 cell noCPT inconclusive, ASM inhibitor inactive and DT40 TDP1 CPT inactive.
Screening CC1(C)Cc2c(sc3c2C2=NCCN2C=N3)CS1 returned HepG2 viability inactive, IL-1B inflam inh inactive, TGFb inhibitor inactive, TDP1 cell noCPT 16µM, ASM inhibitor inactive and DT40 TDP1 CPT inactive.
Screening O=C(Nc1cc(Cl)ccc1-n1cncn1)c1ccco1 returned HepG2 viability inactive, IL-1B inflam inh inactive, TGFb inhibitor inactive, TDP1 cell noCPT inactive, ASM inhibitor inactive and DT40 TDP1 CPT inactive.
`O=C(Cc1cccc2ccccc12)NO` gave TDP1 cell noCPT inactive and DT40 TDP1 CPT inactive.
`Cc1cccc(C(O)c2ncc(-c3ccccc3)[nH]2)c1C` (stereo not drawn) gave HepG2 viability inactive, IL-1B inflam inh inactive, TGFb inhibitor inactive, TDP1 cell noCPT inactive and DT40 TDP1 CPT 18.4µM.
Screening O=C(CSc1ccccc1)N1CCc2c([nH]c3ccccc23)C1c1ccc(Cl)cc1 (stereo not drawn) returned HepG2 viability inactive, TGFb inhibitor inactive, TDP1 cell noCPT inconclusive and DT40 TDP1 CPT inconclusive.
`CC1C(=O)Nc2ccccc2N1C(=O)c1cccc(C(F)(F)F)c1` (stereo not drawn) gave HepG2 viability inactive, IL-1B inflam inh inactive, TGFb inhibitor inactive, TDP1 cell noCPT inconclusive, ASM inhibitor inactive and DT40 TDP1 CPT inconclusive.
For CCN(CC)CCNC(C(=O)Nc1cccc(C(C)=O)c1)c1ccccc1 (stereo not drawn) the results were HepG2 viability 12.6µM, IL-1B inflam inh inactive, TGFb inhibitor inactive, TDP1 cell noCPT inconclusive, ASM inhibitor inactive and DT40 TDP1 CPT inactive.
COC(=O)C1=C(C)N(c2ccc(OC)cc2)C(C)=C(C(=O)OC)C1c1ccccc1 was read as HepG2 viability inactive, IL-1B inflam inh inactive, TGFb inhibitor inconclusive, TDP1 cell noCPT 20.6µM, ASM inhibitor inactive and DT40 TDP1 CPT inconclusive.
COc1cc(CNc2ccc3[nH]c(=O)[nH]c3c2)cc(Br)c1OCC(=O)NC(C)(C)C was read as HepG2 viability inactive, IL-1B inflam inh -68, TGFb inhibitor inactive, TDP1 cell noCPT inconclusive, ASM inhibitor inactive and DT40 TDP1 CPT inconclusive.
Cn1c(-c2ccc(-c3ccccc3)cc2)c[nH]c1=S was read as HepG2 viability inactive, IL-1B inflam inh inactive, TGFb inhibitor inactive, TDP1 cell noCPT inconclusive, ASM inhibitor inactive and DT40 TDP1 CPT 8.2µM.
Screening O=S(=O)(c1cccc2cnccc12)N1CCCNCC1 returned HepG2 viability inactive, IL-1B inflam inh inactive, TGFb inhibitor inactive, TDP1 cell noCPT inconclusive, ASM inhibitor inactive and DT40 TDP1 CPT inconclusive.
For CCCCNc1nc2c(S(=O)(=O)c3ccc(Br)cc3)nnn2c2ccsc12 the results were HepG2 viability inactive, TGFb inhibitor inactive, TDP1 cell noCPT inactive and DT40 TDP1 CPT inactive.
`COC(=O)c1ccc(COC(=O)C2CCN(S(=O)(=O)c3ccc(C)c(C)c3)CC2)o1` gave HepG2 viability inactive, IL-1B inflam inh inactive, TGFb inhibitor inactive, TDP1 cell noCPT inactive, ASM inhibitor inactive and DT40 TDP1 CPT inactive.
CCOC(=O)C1=CN(Cc2cccc(F)c2)S(=O)(=O)NC1CCc1ccccc1 (stereo not drawn) was read as HepG2 viability inactive, IL-1B inflam inh inconclusive, TGFb inhibitor inconclusive, TDP1 cell noCPT 26µM, ASM inhibitor inactive and DT40 TDP1 CPT inconclusive.
For COC(=O)C1=C[C@@H](C(=O)OC)[C@@H]2C3=C(C(=O)[C@]2(C)NC(=O)c2ccccc2)[C@H](C)[C@@H]2C(=O)NC(=O)[C@@H]2[C@@H]3C1 the results were HepG2 viability inactive and TGFb inhibitor inactive.
